The source of these data is PubChem BioAssay.

Experiment [1] can be described thus: inhibitors of TNFa-induced NFkB p65 translocation, primary screen, imaging, HUVEC, MLSMR starter and 10KST1 sets (AID 438;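 active means inhibition above 20% together with a positive visual image hit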;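 further: compound added about 3h40 before a 20 min TNFalpha stimulation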;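 on inhibition: signal is the nuclear over cytoplasmic p65 intensity ratio per well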). The note with it: HUVEC TNFa-induced p65 nuclear translocation; cell count: measured here: nuclei count (cytotoxicity indicator), at 2.08 µM; inhibition: at 2 µM, stronger effect = higher value, 0% TNFa-plus-vehicle, 100% no-TNFa wells.
Experiment [2] in a line: reduction of polyQ htt aggregates in cells – imaging, exon1htt(103Q)mCFP cells, high-content imaging, primary screen (AID 483;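 active means visual image review flags a hit and inhibition of aggregation exceeds 20%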;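 further: compound exposure lasted 3 days before fixation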;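 on nuclei count: percent of the per-plate median nuclei count of sample wells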). The note with it: exon1htt(103Q)mCFP cell line, aggregate imaging, at 2 µM; inhibition of aggregation: stronger effect = higher value; nuclei count: measured here: cell count, toxicity.
A short description of experiment [3]: endothelial E-selectin expression blockers – imaging, HUVEC, immunofluorescence, MLSMR starter and 10KST1 sets, primary screen (AID 487;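 active means visually confirmed hit in the image check and inhibition above 20%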;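 on inhibition: signal is fraction of cell area covered by stained E-selectin grains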;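 on nuclei count: 100% = median nuclei count of all wells on the same plate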). The note with it: HUVEC TNFalpha-induced E-selectin immunofluorescence imaging, at 2 µM; inhibition: stronger effect = higher value; nuclei count: measured here: cell number, toxicity.
Experiment [4] has as its target Voltage-gated potassium channel subunit beta-2 (Rattus norvegicus) (UniProt P62483). Nature of the experiment: inhibitors of rat Kvbeta2 reductase activity – biochemical, NADPH fluorescence, primary screen (AID 622;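 active means fluorescence slope higher than the sample average by over 3 SD, cut at about -0.22 in these data, passing the limit was not always enough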;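 further: slope of raw intensity against log time taken from 70 to 1610 s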). Particulars: recombinant KvBeta, 4-cyanobenzaldehyde reduction, at 10 µM, stronger effect = higher value.
Experiment [5] has the same target. In words: enhancers of rat Kvbeta2 NADPH turnover – biochemical, NADPH fluorescence, primary screen (AID 623).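 Further: fluorescence intensity change per second fitted from 20 to 320 s.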 The note with it: Recombinant KvBeta, NADPH fluorescence decrease slope, 10 min; at 10 µM; stronger effect = lower value.
For experiment [6], the target named is Alpha-2C adrenergic receptor (Homo sapiens) (UniProt P18825). Nature of the experiment: compounds altering alpha2C-coupled GIRK flux – cell-based, HEK293 alpha2C/GIRK1/2, thallium flux, primary screen (AID 624;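 active means fluorescence slope after compound addition differing from the mean of all screened samples at 99.7% confidence, in either direction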;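 further: slope of fluorescence ratio to pre-addition baseline per second over 15 to 24 s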). Particulars: thallium flux BTC fluorescence, at 10 µM, actives lie on both sides.
A short description of experiment [7]: blockers of RIG-like receptor reporter activation – cell-based, Sendai virus stimulus, luciferase, 10K MLSCN set, TLR/RLR signaling modifier project, primary screen (AID 602276;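 active means inhibition at or above 50% at 10 µM; inactive means inhibition below 50%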;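 further: firefly luciferase from ISG56 promoter only with Renilla not read in this screen; 0% = Sendai virus plus DMSO and 100% = medium plus DMSO without virus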). Particulars: HEK293 RL24 IRF3 luciferase reporter, at 10 µM, stronger effect = higher value. Background: Reporter assays use an easily measured gene product as a stand-in for the process of interest.

The nature of experiment [8]: TLR3 IRF3 reporter activation blockers – cell-based, poly I:C stimulus, luciferase, 10K MLSCN set, primary screen (AID 602277;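 active means inhibition of the reporter signal at or above 50%; inactive means inhibition below 50%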). The note with it: HEK293-TLR3 RL24 IRF3 luciferase reporter, at 10 µM, stronger effect = higher value.

SMILES strings stand for the structures. Activity calls are given as the source filed them.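 How the source made its calls, unless noted: active means NADPH fluorescence slope more negative than the mean of all samples by about 3 SD, 99.7% confidence; inactive means the rest.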

Alpha-2C adrenergic receptor (Homo sapiens), sequence (P18825 whole entry, looked up): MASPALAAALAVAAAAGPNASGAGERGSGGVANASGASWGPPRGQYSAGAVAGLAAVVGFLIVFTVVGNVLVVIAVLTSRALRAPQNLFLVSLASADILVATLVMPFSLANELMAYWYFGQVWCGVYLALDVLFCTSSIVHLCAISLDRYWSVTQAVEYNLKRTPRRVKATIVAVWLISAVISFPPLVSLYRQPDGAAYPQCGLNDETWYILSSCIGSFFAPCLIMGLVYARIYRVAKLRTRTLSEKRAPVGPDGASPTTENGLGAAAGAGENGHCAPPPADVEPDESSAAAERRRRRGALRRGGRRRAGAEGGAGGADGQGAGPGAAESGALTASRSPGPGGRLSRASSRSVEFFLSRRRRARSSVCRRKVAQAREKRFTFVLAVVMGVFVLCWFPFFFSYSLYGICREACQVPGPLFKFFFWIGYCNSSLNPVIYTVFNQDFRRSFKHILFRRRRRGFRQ
Voltage-gated potassium channel subunit beta-2 (Rattus norvegicus), sequence (P62483 whole entry, looked up): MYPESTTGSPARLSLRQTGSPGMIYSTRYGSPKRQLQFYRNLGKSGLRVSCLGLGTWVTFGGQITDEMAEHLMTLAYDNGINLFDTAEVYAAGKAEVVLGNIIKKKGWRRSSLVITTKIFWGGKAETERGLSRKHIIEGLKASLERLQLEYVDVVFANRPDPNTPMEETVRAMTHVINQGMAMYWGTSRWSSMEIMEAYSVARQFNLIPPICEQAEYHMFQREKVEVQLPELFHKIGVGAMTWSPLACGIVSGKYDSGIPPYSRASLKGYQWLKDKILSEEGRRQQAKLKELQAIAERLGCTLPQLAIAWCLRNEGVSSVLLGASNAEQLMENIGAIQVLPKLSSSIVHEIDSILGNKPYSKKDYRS

`CC(NC(=O)c1cn(C)c2ccc(S(=O)(=O)N3CCCC3)cc2c1=O)c1ccc2c(c1)OCCO2` (centres undefined): in experiment [1], the cell count came to 766. In addition, the inhibition in experiment [1] was 0% (inactive); in experiment [3], 3.8% (inactive); in experiment [7], -4.57% (inactive); in experiment [8], 17% (inactive). The inhibition of aggregation in experiment [2] is 5.6% (inactive). Besides, the results for the nuclei count in experiment [2] and in experiment [3] were 98.3% and 103%, respectively. Also, the fluorescence slope in experiment [4] was -0.483 (inactive). In addition, the NADPH fluorescence slope in experiment [5] was -0.000101 (inactive). In addition, in experiment [6], the slope was 0.00703 (inactive).

As to `CCOc1cc(C(=O)N2CCN=C2SC)cc(OCC)c1OCC`, the cell count in experiment [1] worked out at 227. Moreover, the inhibition in experiment [1] was -4.9% (inactive); in experiment [3] it was -24.8% (inactive); in experiment [7] it was 15.5% (inactive); in experiment [8], 24.3% (inactive). Besides, the inhibition of aggregation in experiment [2] was -39.5% (inactive). Besides, the results for the nuclei count in experiment [2] and in experiment [3] were 109% and 108%, respectively. Besides, in experiment [4], the fluorescence slope was -0.595 (inactive). Besides, the NADPH fluorescence slope in experiment [5] was 4.6e-06 (inactive). Further, the slope in experiment [6] is 0.00661 (inactive).

For the compound `NC(=O)c1cccc(S(=O)(=O)N2CCCCC2)c1`, the cell count in experiment [1] worked out at 417. The inhibition in experiment [1] was 3% (inactive); in experiment [3], 47.1% (inactive); in experiment [7], 4.76% (inactive); in experiment [8], 31.6% (inactive). For the same compound, the inhibition of aggregation in experiment [2] is 15.9% (inactive). The nuclei count was 105% in experiment [2] and 87.4% in experiment [3]. In addition, in experiment [4], the fluorescence slope was -0.473 (inactive). In addition, the NADPH fluorescence slope in experiment [5] is -4.7e-05 (inactive). For the same compound, in experiment [6], the slope was 0.006 (inactive).

On to `O=C(CCNC(=O)c1ccc(Br)o1)NC1CCCC1`, for which, in experiment [1], the cell count turned out to be 507. In addition, the inhibition in experiment [1] is -18.2% (inactive); in experiment [3], -29.9% (inactive); in experiment [7] it was 14.4% (inactive); in experiment [8], 13.1% (inactive). Also, in experiment [2], the inhibition of aggregation was 35.3% (inactive). Further, the results for the nuclei count in experiment [2] and in experiment [3] were 77.7% and 87.3%, respectively. Further, in experiment [4], the fluorescence slope is -0.365 (inactive). Further, in experiment [5], the NADPH fluorescence slope was -5e-05 (inactive). Besides, the slope in experiment [6] is 0.00549 (inactive).

Consider `COCCn1c(CN2CCN(c3cccc(Cl)c3)CC2)nc2c1c(=O)n(C)c(=O)n2C`, for which, in experiment [1], the cell count is 712. Also, the inhibition in experiment [1] was -6.3% (inactive); in experiment [3] it was -24.9% (inactive); in experiment [7], 12.7% (inactive); in experiment [8] it was 15.3% (inactive). Besides, in experiment [2], the inhibition of aggregation is 5.4% (inactive). Also, the nuclei count in experiment [2] was 99.5%; in experiment [3], 120%. Moreover, in experiment [4], the fluorescence slope was -0.582 (inactive). Moreover, the NADPH fluorescence slope in experiment [5] is -4e-05 (inactive). The slope in experiment [6] is 0.00601 (inactive).

As to `O=S(=O)(c1ccc(Br)s1)N1CCN(c2ccccc2)CC1`, in experiment [1], the cell count came to 660. For the same compound, the inhibition in experiment [1] is 6.3% (inactive); in experiment [3], 14.4% (inactive); in experiment [7], 10.7% (inactive); in experiment [8] it was 13.7% (inactive). For the same compound, the inhibition of aggregation in experiment [2] was 0.1% (inactive). Besides, the nuclei count was determined as 90.2% in experiment [2] and 102% in experiment [3]. Also, the fluorescence slope in experiment [4] was -0.289 (inactive). The NADPH fluorescence slope in experiment [5] was -3e-05 (inactive). In addition, in experiment [6], the slope was 0.00522 (inactive).

On to `O=S(=O)(c1ccccc1)N(Cc1nc(-c2ccccc2)no1)C1CCCCC1`, for which, in experiment [1], the cell count was 446. In addition, the inhibition in experiment [1] was 2% (inactive); in experiment [3], -57.4% (inactive); in experiment [7] it was 16.6% (inactive); in experiment [8], 30.8% (inactive). Further, in experiment [2], the inhibition of aggregation is 5.6% (inactive). The nuclei count was found to be 76.3% in experiment [2] and 96.2% in experiment [3]. Moreover, in experiment [4], the fluorescence slope is -0.461 (inactive). Further, the NADPH fluorescence slope in experiment [5] is -1.2e-05 (inactive). The slope in experiment [6] was 0.00919 (inactive).

Take `COCCn1nnnc1C(c1cc2cc(OC)ccc2[nH]c1=O)N1CCC(Cc2ccccc2)CC1` (centres undefined): in experiment [1], the cell count is 247. The inhibition in experiment [1] was -3.5% (inactive); in experiment [3] it was -39.9% (inactive); in experiment [7], 14.4% (inactive); in experiment [8] it was 30.6% (inactive). Further, the inhibition of aggregation in experiment [2] was -2.5% (inactive). Also, the results for the nuclei count in experiment [2] and in experiment [3] were 88.5% and 117%, respectively. Further, in experiment [4], the fluorescence slope was -0.359 (inactive). For the same compound, in experiment [5], the NADPH fluorescence slope was 1.6e-05 (inactive). The slope in experiment [6] was 0.00322 (inactive).

As to `CC(C)(C)n1nnnc1CN1CCC(NC(=O)NC2CCCCC2)CC1`, the cell count in experiment [1] came out at 345. In addition, the inhibition in experiment [1] is -18.5% (inactive); in experiment [3] it was -45.9% (inactive); in experiment [7] it was 11% (inactive); in experiment [8], 18.5% (inactive). Moreover, the inhibition of aggregation in experiment [2] was 10.8% (inactive). Besides, the nuclei count in experiment [2] was determined as 93%; in experiment [3], 115%. In addition, the fluorescence slope in experiment [4] is -0.324 (inactive). Moreover, in experiment [5], the NADPH fluorescence slope was 9.8e-06 (inactive). Moreover, the slope in experiment [6] was 0.00372 (inactive).

Consider `O=C(Nc1ccccc1C(=O)N1CCN(c2ccccc2)CC1)c1ccco1`, for which the cell count in experiment [1] came to 300. For the same compound, the inhibition in experiment [1] was -5.1% (inactive); in experiment [3], -73.2% (inactive); in experiment [7], 0.26% (inactive); in experiment [8], -6.86% (inactive). Besides, in experiment [2], the inhibition of aggregation was 6.3% (inactive). Further, the nuclei count in experiment [2] worked out at 98.2%; in experiment [3], 111%. The fluorescence slope in experiment [4] was -0.605 (inactive). The NADPH fluorescence slope in experiment [5] was -2.1e-05 (inactive). Moreover, the slope in experiment [6] was 0.00253 (inactive).

With `CCCCn1c(=O)[nH]c(=O)c2c1nc(COc1ccc(C#N)cc1)n2CCC`, the cell count in experiment [1] was determined as 337. In addition, the inhibition was 3.4% (inactive) in experiment [1], 32.8% (inactive) in experiment [3], 10.1% (inactive) in experiment [7] and 30.2% (inactive) in experiment [8]. Further, in experiment [2], the inhibition of aggregation was -40.4% (inactive). Also, the nuclei count in experiment [2] was 97.4%; in experiment [3], 110%. Moreover, the fluorescence slope in experiment [4] was -0.538 (inactive). Also, the NADPH fluorescence slope in experiment [5] is 6.8e-06 (inactive). Moreover, in experiment [6], the slope is 0.00653 (inactive).

For `O=C(NCN1CCCCC1)c1cccnc1`, the cell count in experiment [1] amounted to 327. The inhibition was 7% (inactive) in experiment [1], -20% (inactive) in experiment [3], 5.02% (inactive) in experiment [7] and 35.7% (inactive) in experiment [8]. Also, the inhibition of aggregation in experiment [2] was -1.5% (inactive). Further, the nuclei count in experiment [2] came to 87.9%; in experiment [3], 92.8%. Besides, the fluorescence slope in experiment [4] is -0.488 (inactive). Besides, the NADPH fluorescence slope in experiment [5] was -4.4e-05 (inactive). In experiment [6], the slope was 0.00701 (inactive).

Consider `CCC(=O)N(CCCN(C)C)c1nc(-c2cc(OC)ccc2OC)cs1`, for which the cell count in experiment [1] amounted to 392. Besides, the inhibition in experiment [1] is 7.8% (inactive); in experiment [3], -14.7% (inactive); in experiment [7], 19.4% (inactive); in experiment [8] it was 27% (inactive). Moreover, the inhibition of aggregation in experiment [2] was -4.4% (inactive). The values for the nuclei count in experiment [2] and in experiment [3] were 106% and 116%, respectively. The fluorescence slope in experiment [4] was -0.623 (inactive). In addition, in experiment [5], the NADPH fluorescence slope is -6.2e-05 (inactive). Besides, the slope in experiment [6] is 0.00293 (inactive).

For the compound `CCOC(=O)c1csc(NC(=O)C2CCCCC2)n1`, the cell count in experiment [1] was 706. Moreover, the inhibition is -18.4% (inactive) in experiment [1], -4.9% (inactive) in experiment [3], -47.3% (inactive) in experiment [7] and -124% (inactive) in experiment [8]. The inhibition of aggregation in experiment [2] is -10% (inactive). In addition, the nuclei count in experiment [2] is 90.2%; in experiment [3], 94.6%. Also, the fluorescence slope in experiment [4] is -0.419 (inactive). Further, the NADPH fluorescence slope in experiment [5] was -0.000101 (inactive). Further, in experiment [6], the slope is 0.00464 (inactive).

In general, inhibition refers to the drop in the measured response relative to a control, in per cent.
